# Data taken from paper PMC7862700, “An all-to-all approach to the identification of sequence-specific readers for epigenetic DNA modifications on cytosine”.
# Experiments:
# Experiment in all cases: DAPPL (digital affinity profiling via proximity ligation, sequencing); 10 mM Tris-HCl pH 7.5, 50 mM NaCl, 1 mM DTT, 4% glycerol, room temperature, 30 min; GST-TFs on glutathione beads, 16-mer random dsDNA library, 0.1% formaldehyde crosslink after washing; high values mean tight binding
# Conditions in all cases: protein: recombinant; tags: N-terminal GST; dsDNA, one strand shown
# ETV3L = molecular target: T1, ETV3L (Homo sapiens, UniProt Q6ZN32 1-361)
# T1 sequence: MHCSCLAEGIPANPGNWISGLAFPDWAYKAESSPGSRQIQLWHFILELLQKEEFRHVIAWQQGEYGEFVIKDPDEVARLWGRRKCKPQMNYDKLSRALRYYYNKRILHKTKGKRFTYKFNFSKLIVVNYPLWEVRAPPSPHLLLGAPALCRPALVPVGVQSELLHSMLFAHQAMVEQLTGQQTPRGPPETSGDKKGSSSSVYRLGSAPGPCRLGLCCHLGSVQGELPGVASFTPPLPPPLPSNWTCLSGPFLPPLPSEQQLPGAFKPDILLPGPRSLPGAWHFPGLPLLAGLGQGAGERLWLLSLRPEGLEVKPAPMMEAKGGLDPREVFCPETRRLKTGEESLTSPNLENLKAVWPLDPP
# Outline: (§1)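 Yeast served to express human transcription factors as GST fusions, which were then captured on glutathione beads and labelled with DNA barcodes. Pooled with a tag-only sample, they were incubated with 200 nmole of a 16-mer random double-stranded DNA library for 30 min at room temperature in Tris/NaCl/DTT/glycerol buffer, washed, crosslinked with 0.1% formaldehyde, ligated by proximity, amplified by PCR and sequenced. Dividing each hexamer's read frequency for a factor by its frequency for the tag-only sample gives the binding signal.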
# ERF = molecular target: T2, ERF (Homo sapiens, UniProt P50548 1-548)
# T2 sequence: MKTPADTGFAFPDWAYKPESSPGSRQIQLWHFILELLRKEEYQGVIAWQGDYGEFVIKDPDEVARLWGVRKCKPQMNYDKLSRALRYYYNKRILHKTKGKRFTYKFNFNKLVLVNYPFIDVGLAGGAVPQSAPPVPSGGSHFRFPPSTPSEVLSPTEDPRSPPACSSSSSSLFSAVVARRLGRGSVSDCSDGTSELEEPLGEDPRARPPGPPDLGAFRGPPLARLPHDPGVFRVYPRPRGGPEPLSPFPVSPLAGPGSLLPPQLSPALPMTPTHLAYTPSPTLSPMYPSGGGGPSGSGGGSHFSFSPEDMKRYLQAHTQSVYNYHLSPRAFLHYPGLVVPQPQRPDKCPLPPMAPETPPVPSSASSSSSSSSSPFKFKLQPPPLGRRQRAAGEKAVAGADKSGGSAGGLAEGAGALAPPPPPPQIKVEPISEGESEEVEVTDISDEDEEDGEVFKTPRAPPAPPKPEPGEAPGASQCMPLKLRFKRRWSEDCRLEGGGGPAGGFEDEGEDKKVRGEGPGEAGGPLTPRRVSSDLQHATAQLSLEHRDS
# Outline: as §1
# ETV1 = ETV1 (Homo sapiens, UniProt P50549 1-477)
# Chain of ETV1 (P50549 whole entry): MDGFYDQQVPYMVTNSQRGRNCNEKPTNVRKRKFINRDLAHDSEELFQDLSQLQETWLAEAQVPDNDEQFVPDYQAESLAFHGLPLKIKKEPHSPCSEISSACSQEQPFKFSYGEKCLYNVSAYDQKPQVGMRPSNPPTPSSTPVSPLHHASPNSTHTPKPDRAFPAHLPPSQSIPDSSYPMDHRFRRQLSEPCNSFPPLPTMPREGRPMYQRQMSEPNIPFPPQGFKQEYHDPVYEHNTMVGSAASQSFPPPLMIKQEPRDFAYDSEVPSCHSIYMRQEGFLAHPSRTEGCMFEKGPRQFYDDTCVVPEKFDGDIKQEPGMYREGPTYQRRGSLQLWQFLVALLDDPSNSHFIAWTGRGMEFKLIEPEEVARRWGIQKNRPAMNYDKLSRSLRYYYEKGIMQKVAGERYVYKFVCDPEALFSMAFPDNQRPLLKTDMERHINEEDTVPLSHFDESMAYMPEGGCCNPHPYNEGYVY
# Outline: as §1
# SPDEF = molecular target: T3, SPDEF (Homo sapiens, UniProt O95238 1-335)
# T3 sequence: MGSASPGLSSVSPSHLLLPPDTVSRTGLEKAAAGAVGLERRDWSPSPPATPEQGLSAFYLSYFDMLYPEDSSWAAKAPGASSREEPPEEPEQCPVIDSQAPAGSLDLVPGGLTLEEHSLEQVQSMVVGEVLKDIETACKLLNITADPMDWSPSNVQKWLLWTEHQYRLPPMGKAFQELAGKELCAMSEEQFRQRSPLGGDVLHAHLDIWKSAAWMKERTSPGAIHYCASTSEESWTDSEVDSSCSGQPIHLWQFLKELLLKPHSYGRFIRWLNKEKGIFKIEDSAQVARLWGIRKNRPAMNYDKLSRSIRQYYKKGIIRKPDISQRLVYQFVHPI
# Outline: as §1
# EHF = molecular target: T4, EHF (Homo sapiens, UniProt Q9NZC4 1-300)
# T4 sequence: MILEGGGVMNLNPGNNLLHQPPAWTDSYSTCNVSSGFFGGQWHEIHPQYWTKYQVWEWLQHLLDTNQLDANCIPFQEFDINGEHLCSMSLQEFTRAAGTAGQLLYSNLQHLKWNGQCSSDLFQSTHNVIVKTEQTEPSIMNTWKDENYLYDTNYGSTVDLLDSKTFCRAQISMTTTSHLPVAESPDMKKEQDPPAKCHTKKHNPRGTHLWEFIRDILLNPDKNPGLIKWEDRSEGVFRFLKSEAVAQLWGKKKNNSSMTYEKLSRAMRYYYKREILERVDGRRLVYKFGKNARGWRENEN
# Outline: as §1
# ELF5 = molecular target: T5, ELF5 (Homo sapiens, UniProt Q9UKW6-2 1-255)
# T5 sequence: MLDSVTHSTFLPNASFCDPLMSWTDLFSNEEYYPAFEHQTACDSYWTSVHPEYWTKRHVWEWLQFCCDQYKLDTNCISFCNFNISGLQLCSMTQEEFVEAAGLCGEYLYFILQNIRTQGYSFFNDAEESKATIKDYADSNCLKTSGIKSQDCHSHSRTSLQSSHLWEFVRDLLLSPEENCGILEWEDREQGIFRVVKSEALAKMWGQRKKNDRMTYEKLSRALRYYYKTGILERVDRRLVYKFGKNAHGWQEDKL
# Outline: as §1
# GABPA = molecular target: T6, GABPA (Homo sapiens, UniProt Q06546 1-454)
# T6 sequence: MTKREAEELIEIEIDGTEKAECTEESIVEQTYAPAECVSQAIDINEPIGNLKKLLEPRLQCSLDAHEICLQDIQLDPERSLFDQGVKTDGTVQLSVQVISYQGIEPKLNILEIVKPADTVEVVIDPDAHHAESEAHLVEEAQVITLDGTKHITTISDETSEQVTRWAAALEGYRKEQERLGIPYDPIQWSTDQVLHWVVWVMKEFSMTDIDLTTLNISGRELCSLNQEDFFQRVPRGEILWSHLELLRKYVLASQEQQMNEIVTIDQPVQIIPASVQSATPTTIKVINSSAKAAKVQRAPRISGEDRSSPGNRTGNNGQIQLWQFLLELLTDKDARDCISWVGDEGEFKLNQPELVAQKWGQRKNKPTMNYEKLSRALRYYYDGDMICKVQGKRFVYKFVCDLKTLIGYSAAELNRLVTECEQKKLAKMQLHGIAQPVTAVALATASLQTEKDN
# Outline: as §1
# ERG = molecular target: T7, ERG (Homo sapiens, UniProt P11308 1-479)
# T7 sequence: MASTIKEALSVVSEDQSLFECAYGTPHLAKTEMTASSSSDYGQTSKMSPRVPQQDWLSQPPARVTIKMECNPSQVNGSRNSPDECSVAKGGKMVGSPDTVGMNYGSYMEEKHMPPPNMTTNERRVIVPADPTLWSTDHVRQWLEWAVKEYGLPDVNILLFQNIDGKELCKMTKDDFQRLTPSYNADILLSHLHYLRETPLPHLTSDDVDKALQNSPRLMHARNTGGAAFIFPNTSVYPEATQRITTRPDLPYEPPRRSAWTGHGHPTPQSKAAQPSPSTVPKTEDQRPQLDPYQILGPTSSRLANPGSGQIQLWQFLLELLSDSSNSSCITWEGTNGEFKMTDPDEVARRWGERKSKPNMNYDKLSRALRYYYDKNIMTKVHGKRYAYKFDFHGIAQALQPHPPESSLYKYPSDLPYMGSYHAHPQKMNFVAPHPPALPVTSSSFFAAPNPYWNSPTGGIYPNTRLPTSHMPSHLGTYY
# Outline: as §1
# ELK3 = molecular target: T8, ELK3 (Homo sapiens, UniProt P41970 1-407)
# T8 sequence: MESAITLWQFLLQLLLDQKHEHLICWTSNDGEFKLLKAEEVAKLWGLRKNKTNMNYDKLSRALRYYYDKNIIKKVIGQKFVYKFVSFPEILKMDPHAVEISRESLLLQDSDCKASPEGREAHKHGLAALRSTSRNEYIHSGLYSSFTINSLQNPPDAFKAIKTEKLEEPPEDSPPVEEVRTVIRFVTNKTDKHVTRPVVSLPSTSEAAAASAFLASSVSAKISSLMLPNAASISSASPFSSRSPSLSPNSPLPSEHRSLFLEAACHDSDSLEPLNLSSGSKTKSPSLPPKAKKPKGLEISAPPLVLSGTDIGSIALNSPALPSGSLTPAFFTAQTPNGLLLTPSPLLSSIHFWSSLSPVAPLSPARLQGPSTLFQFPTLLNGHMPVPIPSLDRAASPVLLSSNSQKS
# Outline: as §1
# ETV6 = ETV6 (Homo sapiens, UniProt P41212 1-452)
# Chain of ETV6 (P41212 whole entry): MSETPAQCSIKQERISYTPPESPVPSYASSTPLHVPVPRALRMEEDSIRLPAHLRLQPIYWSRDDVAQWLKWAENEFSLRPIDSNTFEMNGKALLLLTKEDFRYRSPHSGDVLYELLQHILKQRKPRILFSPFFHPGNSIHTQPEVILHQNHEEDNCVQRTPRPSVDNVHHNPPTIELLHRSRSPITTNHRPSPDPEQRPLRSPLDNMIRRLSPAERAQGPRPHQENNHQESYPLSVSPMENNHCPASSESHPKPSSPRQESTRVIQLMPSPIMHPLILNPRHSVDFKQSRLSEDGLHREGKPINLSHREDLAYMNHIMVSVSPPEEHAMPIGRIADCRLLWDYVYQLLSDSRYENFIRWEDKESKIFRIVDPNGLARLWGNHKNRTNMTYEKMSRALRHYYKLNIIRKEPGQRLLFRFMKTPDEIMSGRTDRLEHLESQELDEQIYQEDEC
# Outline: as §1
# ETV7 = molecular target: T9, ETV7 (Homo sapiens, UniProt Q9Y603 1-341)
# T9 sequence: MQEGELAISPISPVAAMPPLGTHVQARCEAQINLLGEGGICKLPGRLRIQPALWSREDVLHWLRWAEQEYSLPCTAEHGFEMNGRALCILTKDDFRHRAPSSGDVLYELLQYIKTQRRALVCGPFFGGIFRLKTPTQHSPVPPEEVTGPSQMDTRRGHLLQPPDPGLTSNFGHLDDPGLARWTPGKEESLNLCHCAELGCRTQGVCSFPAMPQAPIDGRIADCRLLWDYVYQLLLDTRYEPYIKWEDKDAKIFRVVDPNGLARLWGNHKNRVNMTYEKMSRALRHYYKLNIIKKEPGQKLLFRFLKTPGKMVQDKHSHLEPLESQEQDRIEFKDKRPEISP
# Outline: as §1
sequence,measurement,setting,value
GACACC,binding signal,ETV3L,"1.01 fold enrichment (6-mer frequency, TF over GST control)"
AGCACC,binding signal,ERF,"1.03 fold enrichment (6-mer frequency, TF over GST control)"
same,binding signal,ETV3L,"1.04 fold enrichment (6-mer frequency, TF over GST control)"
GGTGCT,binding signal,ETV1,"1.08 fold enrichment (6-mer frequency, TF over GST control)"
GGGTCT,binding signal,SPDEF,"1.01 fold enrichment (6-mer frequency, TF over GST control)"
CCGGGC,binding signal,SPDEF,"1.05 fold enrichment (6-mer frequency, TF over GST control)"
CGGTAA,binding signal,EHF,"1.01 fold enrichment (6-mer frequency, TF over GST control)"
same,binding signal,ELF5,"1.05 fold enrichment (6-mer frequency, TF over GST control)"
GCAACG,binding signal,GABPA,"1.03 fold enrichment (6-mer frequency, TF over GST control)"
same,binding signal,ERG,"1 fold enrichment (6-mer frequency, TF over GST control)"
same,binding signal,ERF,"1.01 fold enrichment (6-mer frequency, TF over GST control)"
GCGCTA,binding signal,ELK3,"1.13 fold enrichment (6-mer frequency, TF over GST control)"
same,binding signal,ERF,"1.05 fold enrichment (6-mer frequency, TF over GST control)"
same,binding signal,ETV6,"1 fold enrichment (6-mer frequency, TF over GST control)"
TCGCCA,binding signal,GABPA,"1 fold enrichment (6-mer frequency, TF over GST control)"
same,binding signal,ETV3L,"1.01 fold enrichment (6-mer frequency, TF over GST control)"
CGCATC,binding signal,SPDEF,"1.02 fold enrichment (6-mer frequency, TF over GST control)"
GGGTCC,binding signal,SPDEF,"1 fold enrichment (6-mer frequency, TF over GST control)"
CAGCAA,binding signal,ELK3,"1.01 fold enrichment (6-mer frequency, TF over GST control)"
same,binding signal,ERF,"1.04 fold enrichment (6-mer frequency, TF over GST control)"
same,binding signal,ETV7,"1.06 fold enrichment (6-mer frequency, TF over GST control)"
